According to PubChem BioAssay AID504577 (NMMLSC, 2011):
Screen size: about 350,000 compounds; about 1,300 (0.37%) were called active. Cut-off read from the data, not from the text of the source: active = response mostly above about 7.3% (no sharp cut-off); inactive = mostly below about 5.4%. The entries come from a sample that favours actives as a whole.

Assay: yeast vacuolar ATPase proton transport modulators – pHLuorin cytosolic pH fluorescence, primary screen (AID 504577); note: actives read high
Details: S. cerevisiae, at 10 µM, stronger effect = higher value

Structure (SMILES)	response
CCOc1ccccc1NC(=O)C1CCN(S(=O)(=O)c2c(C)nn(C)c2C)CC1	-3.78% (inactive)
COc1ccccc1CNC(=O)COC(=O)c1cccs1	-4.49% (inactive)
C=CCOC(=O)N1CCC2CC1c1cc(-c3ccc(OC)cc3)ccc12 (configuration not stated)	-1.16% (inactive)
COCCN1C2=C(COC(C)(C)C2)C(=S)NC1c1ccccc1 (configuration not stated)	1.2% (inactive)
Cc1cc(C)n(CC(=O)Nc2ccc([N+](=O)[O-])cc2)n1	-0.28% (inactive)
Cc1nc2ccccc2c(=O)n1-c1ccc(F)c(NC(=O)c2cccs2)c1	-7.41% (inactive)
Cc1cc(C(=O)Nc2nnc(C3CC3)s2)c(C)s1	3.66% (inactive)
COc1ccc(C(=O)NC2CC2)cc1OC1CCN(Cc2ccc(SC)cc2)CC1	-0.55% (inactive)
CC(C)(C)c1cnnn1-c1ccc([N+](=O)[O-])cc1	1.62% (inactive)
Cc1c(C)c(C)c(S(=O)(=O)N2CCC3(CC2)OCCO3)c(C)c1C	-4.64% (inactive)
COc1ccc(N2CCN(C(=O)CCNC(=O)c3ccc(Br)cc3)CC2)cc1	-3.69% (inactive)
Cc1cc(OC(=O)c2ccccc2)c([N+](=O)[O-])c(=O)[nH]1	11.5% (active)
O=C(CSc1nc2ccccc2c(=O)n1CCCO)N1CCc2ccccc21	1.92% (inactive)
CCC(C)NC(=O)c1ccc(NC(=O)CC2SC(N3CCCCC3)=NC2=O)cc1 (configuration not stated)	1.4% (inactive)
NS(=O)(=O)c1ccc(CCNC(=O)c2ccc([N+](=O)[O-])cc2[N+](=O)[O-])cc1	0.09% (inactive)
Cc1ccc(S(=O)(=O)/N=C(/Nc2ccc3[nH]c(=O)[nH]c3c2)c2ccccc2)cc1	-2.11% (inactive)
O=C(CSc1ccccc1)Nc1cccc(S(=O)(=O)N2CCOCC2)c1	0.62% (inactive)
COC(=O)c1cc(S(=O)(=O)N2CCN(c3cc(C)ccc3C)CC2)c[nH]1	-1.19% (inactive)
Cc1cc(CO)nn1-c1ccc([N+](=O)[O-])cc1	15.4% (active)
CN1CCN(S(=O)(=O)c2cccc(C(=O)Nc3cccc(S(N)(=O)=O)c3)c2)CC1	0.8% (inactive)
CC(C)(C)OC(=O)N1CCC(C(=O)NNC(=O)c2ccc(Cl)cc2Cl)CC1	1.22% (inactive)
CCC(C(=O)OC)n1cnc2scc(-c3ccc(C)cc3)c2c1=O (configuration not stated)	-4.95% (inactive)
CC(C)c1ccc(OCC(O)CN2CCN(c3ccccn3)CC2)cc1 (configuration not stated)	1.79% (inactive)

Structure (SMILES)	response
C/C(=C/C(=O)N1CCN(C)CC1)C(=O)O	-2.99% (inactive)
CC(C)=CCCC1(C)C=Cc2c(ccc3c2[nH]c2cc(O)c(C)cc23)O1 (configuration not stated)	-1.63% (inactive)
COc1ccc(NC(=O)CCC(=O)Nc2nnc(C3CCCCC3)s2)cc1	-2.38% (inactive)
Cc1cc(C(=O)NC2CCN(Cc3ccccc3)CC2)n[nH]1	4.4% (inactive)
COC(=O)Nc1ccc(S(=O)(=O)N2CCN(CCN3C(=O)C4C5C=CC(C5)C4C3=O)CC2)cc1 (configuration not stated)	1.48% (inactive)
O=C(COc1cc2oc(=O)c3c(c2cc1Cl)CCC3)NCCCN1CCOCC1	9.9% (active)
COc1ccc(N2CCN(C(=O)CNC(=O)c3ccc(Br)o3)CC2)cc1	4.07% (inactive)
Cc1cc(OC(=O)c2ccc(OC(C)C)cc2)c([N+](=O)[O-])c(=O)[nH]1	0.32% (inactive)
Fc1cccc(CSc2nnc3ccc(-c4ccncc4)nn23)c1	30.5% (active)
Cc1csc(NC(=O)c2ccc(-c3ccc(Cl)cc3Cl)o2)n1	-2.59% (inactive)
CCOc1nc(OCC)nc(-n2cc(-c3ccccc3)nn2)n1	0.96% (inactive)
COc1cc(C2c3cc4c(cc3C(O)C3COC(=O)C23)OCO4)cc(OC)c1OC (configuration not stated)	1.36% (inactive)
Nn1c(SCc2ccccc2)nnc1C1CCCCC1	-2.46% (inactive)
CCCC[C@@H]1CN=C(N)N1CCCC	-0.58% (inactive)
COCCN(Cc1ccccc1)C(=O)Cc1ccc(S(=O)(=O)N2CCOCC2)s1	0.76% (inactive)
Cc1ccc2nc(SCC(=O)NC3CCCC3)[nH]c2c1	1.94% (inactive)
CCCCNC(=O)c1c[nH]c2ccc(S(=O)(=O)Nc3ccc(OCC)cc3)cc2c1=O	-0.54% (inactive)
Cc1ccc(NC(=O)CSc2sc3c(O)cc(=O)[nH]c3c2C#N)cc1C	2.04% (inactive)
COc1ccccc1C(=O)N1C(CC(=O)Nc2ccccc2C)C(=O)NC2CCCCC21 (configuration not stated)	9.51% (inactive)
COc1ccccc1CNC(=O)COC(=O)c1sc(C)nc1C	9.53% (active)
COC(=O)c1cc(Oc2ccc(S(=O)(=O)N3CCOCC3)cc2[N+](=O)[O-])cc(C(=O)OC)c1	13.9% (active)
Cc1cccc2c1cnn2C(=O)CCC(=O)NC1CCCCC1	-0.13% (inactive)
CCN(CC)CCN(C(=O)c1cccc([N+](=O)[O-])c1)c1nc2ccc(OC)cc2s1	-1.21% (inactive)

Structure (SMILES)	response
Cc1sc2ncnc(N3CCC(C(=O)Nc4nc5ccc(Cl)cc5s4)CC3)c2c1C	0.27% (inactive)
CCOC(=O)CC1COCCN1C(=O)c1cc(COc2ccc(F)c(F)c2)on1 (configuration not stated)	0.12% (inactive)
CCSC1=NCCN1C(=O)c1ccc(S(=O)(=O)N(CC)CC)cc1	2.02% (inactive)
c1ccc(-c2nnc3n2NC(c2ccc4c(c2)OCO4)S3)cc1 (configuration not stated)	-3.32% (inactive)
COc1ccc(S(=O)(=O)N2CCOC23CCN(S(=O)(=O)c2ccc([N+](=O)[O-])cc2)CC3)cc1	1.58% (inactive)
Cc1cc(=O)oc2c(C)c(OCC(=O)NCCN3CCOCC3)ccc12	1.98% (inactive)
O=C(c1cccs1)N1C[C@H](n2cc(C3CC3)nn2)[C@@H](O)C[C@@H]1c1ccccc1	-2.35% (inactive)
CCOc1ccc(-n2c(SCC(=O)Nc3cc(C(=O)O)ccc3Cl)nc3ccccc3c2=O)cc1	2.47% (inactive)
Nc1cc(N)nc(SCC(=O)Nc2cccc(S(=O)(=O)N3CCCCC3)c2)n1	5.46% (inactive)
COC(=O)C(C)n1cnc2c(nnn2-c2cccc(Cl)c2)c1=O (configuration not stated)	16.6% (active)
CC(=O)Nc1c2c(nn1-c1ccc(C)cc1C)CS(=O)C2 (configuration not stated)	-4.1% (inactive)
COc1ccc(N2CCN(C(=O)CNC(=O)c3ccc(C(C)(C)C)cc3)CC2)cc1	13.9% (active)
CN(C)S(=O)(=O)c1ccc(N2CCCC2=O)c([N+](=O)[O-])c1	-0.02% (inactive)
CCN(CC)C(=O)C1=C(C)N(Cc2ccc(OC)cc2)C(=O)C(CC(=O)NCCCCc2ccccc2)C1 (configuration not stated)	2.59% (inactive)
OC(COc1ccccc1)CN1CCN(c2cccc(Cl)c2)CC1 (configuration not stated)	-2.02% (inactive)
CCc1nnc(NC(=O)c2cccc(S(=O)(=O)N(C)c3ccc(OC)cc3)c2)s1	3.85% (inactive)
COc1cc(=O)[nH]c(=O)n1C(=O)Cc1ccccc1	-1.96% (inactive)
CCn1c(COc2ccccc2)nnc1SCC(=O)Nc1ccc2c(c1)OCCO2	-3.48% (inactive)
O=C(C1=C[C@H](C2CC2)C[C@H](OCc2ccc(CO)cc2)O1)N1CCN(Cc2ccccc2)CC1	10.9% (active)
CCCc1cc(=O)oc2cc(OCC(=O)Nc3ccc(CN4CCOCC4)cc3)c(Cl)cc12	-2.48% (inactive)
CCCc1nnc(NC(=O)c2cc(OC)cc(OC)c2)s1	12.9% (active)
N/C(=N\OC(=O)c1ccc([N+](=O)[O-])cc1)c1ccccn1	-2.74% (inactive)
O=C(O)c1ccc(-n2cccc2)cc1O	-0.56% (inactive)

Structure (SMILES)	response
O=C1NC(c2ccc(-c3ccccc3[N+](=O)[O-])o2)C(C(=O)c2ccc(Cl)cc2)C(O)(C(F)(F)F)N1 (configuration not stated)	-0.4% (inactive)
COCCNc1nc2nonc2nc1N(C)Cc1ccc(C)cc1	-1.45% (inactive)
CN(C)S(=O)(=O)c1cc(C(=O)Nc2ccn(C)n2)c(Cl)cc1Cl	-0.21% (inactive)
O=C(O/N=C(/c1ccccc1)c1ccncc1)c1ccccc1[N+](=O)[O-]	11.6% (active)
Cc1cc(C#N)c(SCC(N)=O)nc1-c1ccc(F)cc1	1.45% (inactive)
COC(=O)c1c(NC(=O)CN2CCN(S(=O)(=O)c3ccccc3[N+](=O)[O-])CC2)sc2c1CCC(C)C2 (configuration not stated)	-0.77% (inactive)
COc1ccc(/C=N/NC(=O)c2cccc(C(F)(F)F)c2)cc1	13.1% (active)
COc1ccc(N2C(=O)C(CC(=O)Nc3ccccc3)N(Cc3ccc(OC)c(OC)c3)C2=O)cc1 (configuration not stated)	0.01% (inactive)
C=CC[C@H](CC(=O)NCCO)C(=O)N[C@@H](COC(=O)[C@@H](CC=C)Cc1ccc(F)cc1)Cc1c[nH]c2ccccc12	7.71% (inactive)
Cc1cc(C(C)(C)C)cc(S(=O)(=O)Nc2ccc(C(=O)O)cc2)c1C	-1.72% (inactive)
O=C(O)CC12CC3CC(C1)CC(n1ncc(NCc4ccc(F)cc4)c(Cl)c1=O)(C3)C2	1.78% (inactive)
O=C(Nc1ccncc1)c1cc(-c2ccccn2)nc2ccc(Br)cc12	0.9% (inactive)
COC(=O)c1c(-c2ccc(C)cc2)csc1N	6.85% (active)
OCC(O)CN(c1ccccc1)c1ccccc1 (configuration not stated)	1.73% (inactive)
COC(=O)Nc1ccc(S(=O)(=O)Nc2cc(OC)nc(OC)n2)cc1	4.02% (inactive)
O=C(NCC1CCCCC1)c1cc(S(=O)(=O)N2CCCCC2)ccc1N1CCOCC1	11.1% (active)
Cc1cc(=O)c2ccc(NC(=O)c3ccccc3)cc2[nH]1	8.54% (active)
CCOc1ccc(CCNC(=O)C2=C(C)C(=O)OC23CCC(C)CC3)cc1OCC (configuration not stated)	11.3% (active)
CC(=O)c1cccc(NC(=O)C2CCN(C(=O)c3ccccc3Cl)CC2)c1	-3.34% (inactive)
OC1CN=C2Sc3ccccc3N2C1 (configuration not stated)	3.08% (inactive)
O=C(Nc1ccc(N2CCOCC2)cc1)c1ccc(-c2ccccc2[N+](=O)[O-])o1	-1.06% (inactive)
Cc1occc1C(=O)Nc1nnc(C2CCCCC2)s1	10% (active)
CCCc1cc(=O)[nH]c(SCc2ccc(C#N)cc2)n1	11.9% (active)
